Most compounds without a hit are left out; they make up all but 8.6% or so of the library.
Lassa entry – qHTS for Inhibitors of binding or entry into cells for Lassa Virus; Lassa virus pseudotyped entry inhibition, cell-based qHTS; Potency, µM (top dose mostly 49.2 µM), usual class: inhibitors; AID 720533, 2013; 18,000 tested, 4.1% active
Marburg entry – qHTS for Inhibitors of binding or entry into cells for Marburg Virus. Marburg virus pseudotype entry/binding inhibition, cell-based. Potency, µM (titrated, usually from 49.2 µM), hits mostly inhibitors. 18,000 tested, 6.5% active
Hits are given with their value; – = inactive; ? = inconclusive; · = no result shown; ! = not confirmed by another sample; [ ] = another dose, or the depositor's remark. Calls come from the whole dose curve; tested in HEK293 cells.

SMILES	Lassa entry	Marburg entry
CC(=O)O[C@@H]1[C@@H](O)C2OC3C=C(C)C(=O)[C@@H](O)[C@]3(CO)C1(C)C21CO1 (some centres undefined)	0.562µM	0.355µM
N#Cc1ccc2c(c1)C[C@]1(CCCCN3C(=O)c4ccccc4C3=O)Oc3c(c(=O)oc4ccc(F)cc34)[C@@H]2O1	–[8.59 µM]	–[8.59 µM]
COc1cc(NS(C)(=O)=O)ccc1Nc1c2ccccc2nc2ccccc12	3.2µM	?
CC[C@H]1OC(c2ccccc2)[C@H](C)[C@H]2O[C@@H]2[C@@H]1C(=O)OC (some centres undefined)	–[8.59 µM]	–[8.59 µM]
CN1CCN([C@@H]2C[S+](=O)([O-])N[C@@H]2COCc2ccccc2)CC1	–	–
C=C1CC[C@H](O)C/C1=C\C=C1/CCC[C@]2(C)[C@@H]([C@H](C)CCCC(C)C)CC[C@@H]12	?	–
COc1cc(-c2c(OC)cccc2OC)cc2c1OCCN(Cc1cn[nH]c1-c1ccc(Cl)cc1)C2	–	–
O=C(c1cccs1)N1C[C@H](O)[C@H](n2cc(C3CC3)nn2)C[C@@H]1c1ccc(Cl)cc1	·	–
Cc1ccccc1Nc1oc(-c2ccccc2)nc1-c1ccc(C(F)(F)F)cc1	?	–[8.59 µM]
C=C(C)[C@]12C[C@@H](C)[C@@]34OC(Cc5ccccc5)(O[C@@H]1[C@@H]3C=C(COC(=O)Cc1cc(I)c(O)c(OC)c1)C[C@]1(O)C(=O)C(C)=C[C@@H]41)O2	17.8µM	12.6µM
Cc1nc2ccccc2nc1CN1CCOc2ccc(C3(O)CCN(c4ccccc4F)CC3)cc2C1	?	–
C=C(C)CCN1C(=O)NC(c2ccccc2)C(C(C)=O)=C1C (centres undefined)	–[8.59 µM]	–[8.59 µM]
Fc1ccc([C@H]2CCNC[C@H]2COc2ccc3c(c2)OCO3)cc1	?	11µM
O=S(=O)(O)c1cc(N=C=S)ccc1/C=C/c1ccc(N=C=S)cc1S(=O)(=O)O	–	–
CC(C)C[C@@H](NC(=O)[C@@H](O)[C@H](N)Cc1ccccc1)C(=O)O	–	–
Cc1cccc(CN2CCN([C@@H]3C[S+](=O)([O-])N[C@@H]3COCc3ccccc3)CC2)c1	–	–
C[C@@H]1C=CCC(=O)N[C@@H](c2ccc3ccccc3c2)[C@H](C)C=CCC(=O)N[C@@H]1c1ccc2ccccc2c1	–[8.59 µM]	?
C#C[C@]1(OC(C)=O)CC[C@H]2[C@@H]3CCC4=C/C(=N/O)CC[C@@H]4[C@H]3CC[C@@]21CC	28µM	–
CCC(=O)Oc1ccc2c(c1)CC[C@@H]1[C@@H]2CC[C@]2(C)[C@@H](OC(=O)CC)CC[C@@H]12	–	–
C=CC(=O)N1[C@H](C(=O)OCC)CSCCS1(=O)=O	–	–
C=C1CC[C@H](O)CC1=C/C=C1\CCC[C@]2(C)[C@@H]([C@H](C)CCCC(C)(C)O)CC[C@@H]12	13µM	–
COC(=O)[C@@H]1[C@@H](c2ccccc2)NC(=O)N(CCc2cc(OC)c(OC)c(OC)c2)[C@@H]1C	–[8.59 µM]	–[8.59 µM]
COc1ccc(CNc2nc(NCc3ccc(OC)cc3)c3ncn(C4CCCCC4)c3n2)cc1	?	3.5µM
Cc1cc(C(=O)Nc2cccc(-c3nc(CNC(=O)c4sc(C)nc4C)c(C)o3)c2)c(C)o1	–	–
COc1cc(NCCCC(C)N)c2ncccc2c1 (centres undefined)	10µM	8.9µM
SMILES	Lassa entry	Marburg entry
C=CC[N@@+]12CC[C@@]34c5ccccc5N5/C=C6/[C@H]7C[C@H]8[C@@]9(CC[N@@+]8(CC=C)C/C7=C/CO)c7ccccc7N(/C=C(/[C@@H](C[C@@H]31)/C(=C\CO)C2)[C@H]54)[C@@H]69	–	–
O=C(O)c1ccccc1Nc1ccc(CCc2ccc(Cl)c(Cl)c2)cc1	–	–
Oc1cc[c]([Hg][Cl])cc1	4.5µM	3.5µM
C=CCN1c2ccccc2[C@]23CCC(=O)N(CC(=O)OC)C2=NC(C(=O)OC)=C(C(=O)OC)[C@H]13	–[8.59 µM]	–[8.59 µM]
COC(=O)C1=C[C@]2(c3ccccc3C[C@H](OC)[C@@H]2C)[C@H]2C=C[C@H]1C2	–[8.59 µM]	–[8.59 µM]
C=C1CC[C@H](O)C/C1=C/C=C1\CCC[C@]2(C)[C@@H]([C@H](C)CCCC(C)C)CC[C@@H]12	?	–
COc1ccc2c(c1)c(C1=C(c3c[nH]c4ccccc34)C(=O)NC1=O)cn2CCCN(C)C	?	7.08µM
CC[C@@H](C)[C@H](NS(=O)(=O)c1cccc2ccccc12)C(=O)N[C@H](C=O)Cc1c[nH]c2ccccc12	?	3.5µM
CN1CCCC(CN2c3ccccc3Sc3ccccc32)C1 (centres undefined)	28µM	11µM
Cc1ccccc1-n1c(C)nc2ccccc2c1=O	?	–
O=C1NC(=O)c2cc(Nc3ccccc3)c(Nc3ccccc3)cc21	11.2µM	?
COc1cc(CNc2nc(C)c(-c3ccn(C4Cc5ccccc5C4)n3)s2)cc2c1OCO2	–	–
COC(=O)CC=C[C@@H](C)[C@H](NC(=O)OC)c1ccccc1Br	–[8.59 µM]	–[8.59 µM]
C[C@H](Cc1ccccc1)Nc1ncnc2c1ncn2[C@@H]1O[C@H](CO)[C@@H](O)[C@H]1O	–	–
CC[C@H](C)[C@@H]1NC(=O)[C@@H]2CSCCS(=O)(=O)N2C1=O	–	–
COc1ccc(CN2CCCC(Cn3cc(C(=O)N4CCCC4)nn3)C2)c(O)c1 (centres undefined)	–	–
COc1ccc(-c2nn3ncccc3c2-c2ccnc(Nc3ccc4c(c3)OCCO4)n2)cc1	?	7.1µM
CNc1ccc(-c2nc3ccccc3s2)cc1	10µM	7.1µM
CN(C)CCOc1ccc(/C(=C(/CCCl)c2ccccc2)c2ccccc2)cc1	–	?
CC(C)C[C@H]1COc2c(Cl)cccc2S(=O)(=O)N1Cc1cccc(F)c1	–	–
COc1ccc2[nH]cc(CCNc3ncncc3-c3ccccc3CN(C)C)c2c1	–	?
C=CCN1c2ccccc2[C@]23CCC(=O)N(CCc4ccccn4)C2=NC(C(=O)OC)=C(C(=O)OC)[C@H]13	–[8.59 µM]	–[8.59 µM]
COC[C@H](c1ccc(C(F)(F)F)cc1)N1CCN(C2(C)CCN(C(=O)c3c(C)ncnc3C)CC2)C[C@H]1C	–	–
COc1cc(NC(C)CCCN)c2ncccc2c1 (centres undefined)	–	?
COc1ccccc1C(=O)N(Cc1cc2cc3c(cc2nc1N(C)C)OCO3)CC1CCCO1 (centres undefined)	11µM	13µM
SMILES	Lassa entry	Marburg entry
Fc1ccc(-c2nn3ncccc3c2-c2ccnc(Nc3ccc4c(c3)OCCO4)n2)cc1	?	0.89µM
CC(=O)CCC(=O)N1CCC(n2c(C3CCCO3)nc3cc(C(F)(F)F)ccc32)CC1 (centres undefined)	–	–
CCN1C(=NCc2ccco2)N[C@@H](CCc2ccccc2)[C@H](C(=O)OC)[C@H]1C	–[8.59 µM]	–[8.59 µM]
COc1cc(CN2CCOc3ccc(CN4CCC(O)(c5cccnc5)CC4)cc3C2)cc(OC)c1	–	11µM
Cc1[nH]c(/C=C2/C(=O)Nc3ccc(S(=O)(=O)Cc4c(Cl)cccc4Cl)cc32)c(C)c1C(=O)N1CCCC1CN1CCCC1 (centres undefined)	–	14µM
O=C1[C@@H]2[C@H]3[C@H](O)[C@H](O)CC(=NOC[C@@H](O)COCc4ccco4)[C@H]3CC[C@H]2C(=O)N1c1ccc(F)cc1F	–[8.59 µM]	–[8.59 µM]
CCN1C(=NCCCOC(C)C)N[C@@H](CCc2ccccc2)[C@H](C(=O)OC)[C@H]1C	–[8.59 µM]	–[8.59 µM]
O=C(c1ccc([N+](=O)[O-])cc1)N1[C@H](COCc2ccccc2)C=CS1(=O)=O	–	–
O=C(c1ccc(F)cc1)C1CCN(CCn2c(=O)[nH]c3ccccc3c2=O)CC1	–	?
COc1cccc(CNC(=O)c2c(OC)cc(=O)n3c2CCN(C(=O)c2ccc(C)nc2)CC3)c1	–	–
CC(=O)OC1CC2C(C)(C)C=CC(=O)[C@@]2(C)C2CC[C@@]3(C)C(c4ccoc4)OC(=O)C4OC43[C@]12C (some centres undefined)	–	–

Bioassay records deposited in PubChem BioAssay by National Center for Advancing Translational Sciences (NCATS).
